According to the supplement of paper PMC10849652:
About 7,900 targets were measured; listed, in parts, are those with a hit and a random draw of the rest. About 0.6% of all pairs of compound and target were hits.

Legend:
Experiment in all cases: log2 fold change, soluble protein after heating vs DMSO (PISA); higher = thermal stabilisation; K562 cells, 10 uM, 30 min; active = over 0.2 and 3.5 SD of the protein, either way, in both replicates (recomputed)
[1] = compound: COC1=CC=C(C=C1)CN2C=CC3=C2C=C(C=C3)C(=O)NO
Outline: (§1)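 Quantification of soluble protein used TMTpro 16plex LC-MS/MS, with channel sums equalised. Samples were the supernatant after 21,000xg for 90 min of pooled aliquots from K562 cells (2×10^6 cells/mL) treated with 10 μM compound for 30 min, heated for 3 min over 48°C-58°C, and extracted in PBS with 0.5% NP-40 at 4°C. Values, from duplicates, describe thermal stability against control samples on a log2 fold-change scale.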

[2] = compound: CON(C)C(=O)N1N=C(c2cc(F)ccc2F)S[C@@]1(CCCN)c1ccccc1 [filanesib]
Outline: as §1

[3] = compound: CO[C@H]1C[C@@H]2CC[C@@H](C)[C@@](O)(O2)C(=O)C(=O)N2CCCC[C@H]2C(=O)O[C@H]([C@H](C)C[C@@H]2CC[C@H](n3cnnn3)[C@H](OC)C2)CC(=O)[C@H](C)/C=C(\C)[C@@H](O)[C@@H](OC)C(=O)[C@H](C)C[C@H](C)/C=C/C=C/C=C/1C [zotarolimus]
Outline: as §1

[4] = compound: COc1cc(C(=O)O)ccc1NC(=O)[C@@H]1N[C@@H](CC(C)(C)C)[C@](C#N)(c2ccc(Cl)cc2F)[C@H]1c1cccc(Cl)c1F [idasanutlin]
Outline: as §1

[5] = compound: COc1cc(Nc2ncc3c(n2)-c2ccc(Cl)cc2C(c2c(F)cccc2OC)=NC3)ccc1C(=O)O [alisertib]
Outline: as §1

[6] = compound: COc1cc2nc(-c3cc(F)ccc3O)nc(N[C@@H]3CNC[C@H]3C(C)(C)O)c2cc1OC
Outline: as §1

[7] = compound: COc1cc2ncnc(Nc3ccc(F)c(Cl)c3)c2cc1OCCCN1CCOCC1 [gefitinib]
Outline: as §1

[8] = compound: COc1cccc2cc(-c3nc([C@H]4CC[C@H](C(=O)O)CC4)n4ncnc(N)c34)[nH]c12
Outline: as §1

[9] = compound: CS(=O)(=O)CCNCc1ccc(-c2ccc3ncnc(Nc4ccc(OCc5cccc(F)c5)c(Cl)c4)c3c2)o1 [lapatinib]
Outline: as §1

[10] = compound: CS(=O)(=O)N1CCN(Cc2cc3nc(-c4cccc5[nH]ncc45)nc(N4CCOCC4)c3s2)CC1 [pictilisib]
Outline: as §1

[11] = compound: CS(=O)(=O)c1ccc(-c2cnc(N)c(C(=O)Nc3ccccc3)n2)cc1
Outline: as §1

[12] = compound: C[C@@H](Oc1cc(-c2cnn(C3CCNCC3)c2)cnc1N)c1c(Cl)ccc(F)c1Cl [crizotinib]
Outline: as §1

[13] = compound: C[C@@H]1COCCN1C2=NC(=NC(=C2)C3(CC3)S(=O)(=O)C)C4=C5C=CNC5=CC=C4
Outline: as §1

[14] = compound: C[C@H](C1=CC=C(C=C1)C(=O)NC2=C3C=CNC3=NC=C2)N
Outline: as §1

[15] = compound: C[C@H](Nc1ncnc2nc[nH]c12)c1cc2cccc(Cl)c2c(=O)n1-c1ccccc1 [duvelisib]
Outline: as §1

[16] = compound: Cc1cc(Nc2cc(CN3CCOCC3)c3nc(C)c(Cc4ccc(Cl)cc4F)n3n2)n[nH]1 [gandotinib]
Outline: as §1

[17] = compound: Cc1cc(Nc2cc(N3CCN(C)CC3)nc(Sc3ccc(NC(=O)C4CC4)cc3)n2)n[nH]1 [tozasertib]
Outline: as §1

[18] = compound: Cc1cc(SCc2sc(-c3ccc(C(F)(F)F)cc3)nc2C)ccc1OCC(=O)O
Outline: as §1

[19] = compound: Cc1ccc(-n2nc(C(C)(C)C)cc2NC(=O)Nc2ccc(OCCN3CCOCC3)c3ccccc23)cc1 [doramapimod]
Outline: as §1

[20] = compound: Cc1ccc(C(=O)N(CCCN)[C@@H](c2nc3cc(Cl)ccc3c(=O)n2Cc2ccccc2)C(C)C)cc1 [ispinesib]
Outline: as §1

Measured: log2 fold change

PRKAR1B (UniProt P31321)
inactive: [1] 0.1 | [2] 0.034 | [3] 0.011 | [4] -0.099 | [5] 0.02 | [6] 0.027 | [7] 0.051 | [8] -0.162 | [9] 0.004 | [10] 0.199 | [11] 0.137 | [12] 0.132 | [13] 0.071 | [14] 0.123 | [15] 0.199 | [16] 0.095 | [17] 0.136 | [18] -0.011 | [19] -0.03 | [20] -0.072

PRPF38A (UniProt Q8NAV1)
inactive: [1] -0.113 | [2] 0.046 | [3] -0.014 | [4] 0.035 | [5] -0.033 | [6] 0.041 | [7] 0.009 | [8] 0.002 | [9] -0.035 | [10] 0.085 | [11] -0.029 | [12] 0.018 | [13] 0.017 | [14] 0.009 | [15] 0.037 | [16] -0.042 | [17] -0.071 | [18] 0.017 | [19] 0.006 | [20] -0.024

PTRH2 (UniProt Q9Y3E5)
Sequence of UniProt Q9Y3E5 (Q9Y3E5 whole entry, looked up): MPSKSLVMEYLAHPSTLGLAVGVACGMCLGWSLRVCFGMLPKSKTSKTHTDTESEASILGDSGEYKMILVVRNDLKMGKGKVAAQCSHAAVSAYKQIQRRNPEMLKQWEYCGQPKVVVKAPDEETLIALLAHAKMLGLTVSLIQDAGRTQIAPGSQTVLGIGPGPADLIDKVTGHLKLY
active: [1] 0.403
inactive: [2] -0.033 | [3] 0.01 | [4] -0.076 | [5] -0.009 | [6] 0.07 | [7] 0.015 | [8] 0.001 | [9] 0.012 | [10] -0.005 | [11] 0.02 | [12] 0.081 | [13] 0.061 | [14] -0.098 | [15] 0.051 | [16] -0.02 | [17] 0.001 | [18] -0.001 | [19] -0.074 | [20] 0.181

PRMT8 (UniProt Q9NR22)
inactive: [1] -0.143 | [2] -0.162 | [3] -0.014 | [4] -0.109 | [5] -0.028 | [6] -0.019 | [7] 0.002 | [8] 0.042 | [9] 0.145 | [10] 0.025 | [11] -0.046 | [12] -0.03 | [13] -0.043 | [14] 0.024 | [15] 0.012 | [16] -0.047 | [17] -0.024 | [18] 0.045 | [19] -0.021 | [20] 0.13

RAB11FIP1 (UniProt Q6WKZ4)
Sequence of UniProt Q6WKZ4 (Q6WKZ4 whole entry, looked up): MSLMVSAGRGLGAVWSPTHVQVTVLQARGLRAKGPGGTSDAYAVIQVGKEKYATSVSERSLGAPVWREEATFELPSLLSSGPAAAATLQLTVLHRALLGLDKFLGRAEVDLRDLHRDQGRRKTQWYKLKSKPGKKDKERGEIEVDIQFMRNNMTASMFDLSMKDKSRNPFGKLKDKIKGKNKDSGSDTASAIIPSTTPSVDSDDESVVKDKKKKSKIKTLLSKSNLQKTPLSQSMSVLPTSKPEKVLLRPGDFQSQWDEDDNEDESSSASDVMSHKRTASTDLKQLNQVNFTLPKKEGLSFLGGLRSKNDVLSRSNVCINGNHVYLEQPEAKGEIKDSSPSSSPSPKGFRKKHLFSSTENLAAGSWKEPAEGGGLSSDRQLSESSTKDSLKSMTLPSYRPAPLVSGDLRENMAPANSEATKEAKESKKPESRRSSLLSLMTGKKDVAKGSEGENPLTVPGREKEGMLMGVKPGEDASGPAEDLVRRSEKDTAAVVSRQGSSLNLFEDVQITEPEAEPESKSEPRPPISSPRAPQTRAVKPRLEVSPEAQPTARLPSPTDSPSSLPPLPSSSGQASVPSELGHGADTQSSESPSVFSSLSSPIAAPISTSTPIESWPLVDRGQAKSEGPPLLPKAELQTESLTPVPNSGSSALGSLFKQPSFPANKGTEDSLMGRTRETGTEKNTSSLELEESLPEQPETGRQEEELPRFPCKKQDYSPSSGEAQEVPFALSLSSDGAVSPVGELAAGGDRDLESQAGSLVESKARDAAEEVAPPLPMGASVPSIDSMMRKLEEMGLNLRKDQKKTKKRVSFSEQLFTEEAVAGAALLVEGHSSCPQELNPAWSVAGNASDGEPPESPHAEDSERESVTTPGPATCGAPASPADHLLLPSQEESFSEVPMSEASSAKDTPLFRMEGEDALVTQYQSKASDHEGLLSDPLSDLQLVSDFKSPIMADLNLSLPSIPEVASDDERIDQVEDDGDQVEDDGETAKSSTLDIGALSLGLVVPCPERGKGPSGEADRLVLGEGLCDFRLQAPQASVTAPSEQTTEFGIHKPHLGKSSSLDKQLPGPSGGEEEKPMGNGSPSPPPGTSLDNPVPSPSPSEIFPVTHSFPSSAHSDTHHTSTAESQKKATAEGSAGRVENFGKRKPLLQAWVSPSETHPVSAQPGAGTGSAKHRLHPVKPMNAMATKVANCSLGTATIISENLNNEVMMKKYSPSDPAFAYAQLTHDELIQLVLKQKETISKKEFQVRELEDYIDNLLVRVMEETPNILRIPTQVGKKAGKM
inactive: [1] -0.024 | [2] 0.004 | [3] 0 | [4] -0.015 | [5] 0.368 | [6] -0.03 | [7] -0.009 | [8] 0.007 | [9] 0.01 | [10] -0.107 | [11] -0.071 | [12] -0.096 | [13] -0.001 | [14] -0.038 | [15] 0.004 | [16] -0.01 | [17] 0.057 | [18] -0.003 | [19] 0.047
active: [20] -0.251

PSMD9 (UniProt O00233)
active: [10] -0.261
inactive: [1] -0.028 | [2] -0.053 | [3] -0.021 | [4] 0.005 | [5] -0.074 | [6] 0.056 | [7] -0.013 | [8] -0.005 | [9] -0.021 | [11] -0.041 | [12] -0.069 | [13] 0.022 | [14] -0.059 | [15] 0.038 | [16] -0.018 | [17] -0.03 | [18] -0.026 | [19] 0.001 | [20] 0.016

PSMD6 (UniProt Q15008)
inactive: [1] -0.02 | [2] 0.042 | [3] 0.017 | [4] -0.013 | [5] -0.091 | [6] -0.062 | [7] -0.021 | [8] -0.045 | [9] 0.102 | [10] -0.036 | [11] 0.033 | [12] -0.046 | [13] -0.08 | [14] 0.052 | [15] -0.071 | [16] -0.02 | [17] 0.047 | [18] 0.03 | [19] 0.057 | [20] 0.056

PDS5B (UniProt Q9NTI5)
active: [17] -0.604
inactive: [1] 0.065 | [2] 0.104 | [3] 0.037 | [4] -0.07 | [5] -0.05 | [6] -0.188 | [7] 0.123 | [8] 0.078 | [9] -0.206 | [10] 0.066 | [11] 0.03 | [12] -0.229 | [13] 0.222 | [14] 0.041 | [15] 0.004 | [16] -0.149 | [18] 0.208 | [19] -0.074 | [20] -0.225

PRIM2 (UniProt P49643)
inactive: [1] 0.044 | [2] -0.139 | [3] -0.132 | [4] 0.03 | [5] -0.042 | [6] 0.063 | [7] 0.069 | [8] -0.033 | [9] -0.005 | [10] 0.086 | [11] 0.078 | [12] -0.063 | [13] 0.154 | [14] 0.066 | [15] -0.038 | [16] 0.07 | [17] 0.059 | [18] 0.145 | [19] -0.06 | [20] -0.061

PRKD2 isoform 3 (UniProt Q9BZL6)
inactive: [1] -0.05 | [2] -0.037 | [3] -0.125 | [4] 0.078 | [5] -0.03 | [6] -0.042 | [7] -0.159 | [8] 0.033 | [9] -0.011 | [10] -0.17 | [11] -0.275 | [12] -0.39 | [13] 0.108 | [14] -0.111 | [15] 0.066 | [16] 0.017 | [17] 0.048 | [18] -0.014 | [19] 0.023 | [20] -0.129

PRKCQ (UniProt Q04759)
Sequence of UniProt Q04759 (Q04759 whole entry, looked up): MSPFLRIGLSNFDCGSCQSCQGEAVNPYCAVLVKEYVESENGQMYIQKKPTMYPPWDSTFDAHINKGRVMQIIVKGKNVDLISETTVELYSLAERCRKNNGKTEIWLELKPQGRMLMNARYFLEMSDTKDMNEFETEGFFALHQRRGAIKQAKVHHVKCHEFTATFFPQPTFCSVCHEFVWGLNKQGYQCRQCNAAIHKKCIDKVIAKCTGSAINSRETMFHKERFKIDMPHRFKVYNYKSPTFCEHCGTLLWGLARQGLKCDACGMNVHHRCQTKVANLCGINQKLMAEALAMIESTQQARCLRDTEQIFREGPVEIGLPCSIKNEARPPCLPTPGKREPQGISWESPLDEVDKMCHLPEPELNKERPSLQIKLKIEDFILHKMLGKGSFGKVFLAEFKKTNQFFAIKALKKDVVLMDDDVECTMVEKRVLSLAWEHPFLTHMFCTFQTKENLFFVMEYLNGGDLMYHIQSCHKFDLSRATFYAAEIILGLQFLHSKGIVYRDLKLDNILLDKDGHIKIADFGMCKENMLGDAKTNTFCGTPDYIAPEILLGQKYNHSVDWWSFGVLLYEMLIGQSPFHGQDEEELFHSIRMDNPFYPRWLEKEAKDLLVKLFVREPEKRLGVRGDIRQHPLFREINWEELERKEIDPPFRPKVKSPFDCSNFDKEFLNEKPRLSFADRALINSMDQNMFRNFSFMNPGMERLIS
inactive: [1] -0.044 | [2] -0.027 | [3] 0.052 | [4] -0.003 | [5] -0.018 | [6] -0.206 | [7] 0.021 | [8] -0.008 | [9] 0.041 | [10] -0.053 | [11] 0.021 | [12] -0.238 | [13] 0.037 | [15] 0.022 | [16] -0.165 | [17] -0.033 | [18] 0.023 | [19] 0.038 | [20] -0.106
active: [14] -0.374

PGGHG (UniProt Q32M88)
inactive: [1] -0.022 | [2] 0.073 | [3] 0.024 | [4] 0.162 | [5] -0.123 | [6] 0.082 | [7] -0.062 | [8] 0.041 | [9] -0.08 | [10] 0.042 | [11] 0.019 | [12] -0.01 | [13] 0.003 | [14] 0.175 | [15] 0.073 | [16] -0.039 | [17] -0.108 | [18] 0.049 | [19] 0.048 | [20] 0.05

PDLIM7 (UniProt Q9NR12)
Sequence of UniProt Q9NR12 (Q9NR12 whole entry, looked up): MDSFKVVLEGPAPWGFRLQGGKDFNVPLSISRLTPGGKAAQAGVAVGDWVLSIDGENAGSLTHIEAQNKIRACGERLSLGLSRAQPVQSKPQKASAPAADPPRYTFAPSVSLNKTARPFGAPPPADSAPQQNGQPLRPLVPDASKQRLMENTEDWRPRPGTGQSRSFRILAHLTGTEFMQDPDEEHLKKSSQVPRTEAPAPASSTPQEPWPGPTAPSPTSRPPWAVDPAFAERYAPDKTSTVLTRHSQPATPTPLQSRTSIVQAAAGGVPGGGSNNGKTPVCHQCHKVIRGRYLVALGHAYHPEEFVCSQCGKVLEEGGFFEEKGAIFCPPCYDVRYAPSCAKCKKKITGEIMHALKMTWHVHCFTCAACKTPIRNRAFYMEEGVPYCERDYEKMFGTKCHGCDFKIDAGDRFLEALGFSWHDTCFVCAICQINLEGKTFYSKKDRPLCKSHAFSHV
inactive: [1] 0.055 | [2] 0.014 | [3] 0.014 | [4] -0.042 | [5] -0.06 | [6] 0.03 | [7] -0.104 | [8] 0.012 | [9] 0.012 | [10] -0.046 | [11] -0.01 | [12] -0.075 | [13] -0.002 | [14] -0.05 | [15] 0.019 | [16] 0.026 | [17] -0.002 | [18] 0.004 | [19] 0.012 | [20] -0.075

PIP4K2B (UniProt P78356)
Sequence of UniProt P78356 (P78356 whole entry, looked up): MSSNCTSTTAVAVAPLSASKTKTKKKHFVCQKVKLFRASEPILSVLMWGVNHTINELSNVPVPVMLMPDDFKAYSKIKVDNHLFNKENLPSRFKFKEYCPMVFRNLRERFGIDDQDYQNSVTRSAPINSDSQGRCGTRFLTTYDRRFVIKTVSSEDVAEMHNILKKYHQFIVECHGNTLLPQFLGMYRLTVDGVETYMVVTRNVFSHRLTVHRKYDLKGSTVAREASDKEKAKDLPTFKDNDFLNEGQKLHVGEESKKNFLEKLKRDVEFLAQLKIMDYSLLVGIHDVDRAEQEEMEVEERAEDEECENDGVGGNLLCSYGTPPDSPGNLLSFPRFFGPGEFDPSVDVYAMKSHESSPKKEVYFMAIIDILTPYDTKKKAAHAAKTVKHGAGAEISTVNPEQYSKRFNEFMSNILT
active: [6] 0.379 | [11] 0.63
inactive: [1] 0.028 | [2] -0.146 | [3] 0.025 | [4] -0.104 | [5] -0.045 | [7] 0.035 | [8] 0.207 | [9] -0.026 | [10] 0.022 | [12] -0.01 | [13] 0.048 | [14] -0.072 | [15] 0.028 | [16] -0.031 | [17] -0.025 | [18] -0.009 | [19] -0.055 | [20] -0.007

PTPN23 (UniProt Q9H3S7)
Sequence of UniProt Q9H3S7 (Q9H3S7 whole entry, looked up): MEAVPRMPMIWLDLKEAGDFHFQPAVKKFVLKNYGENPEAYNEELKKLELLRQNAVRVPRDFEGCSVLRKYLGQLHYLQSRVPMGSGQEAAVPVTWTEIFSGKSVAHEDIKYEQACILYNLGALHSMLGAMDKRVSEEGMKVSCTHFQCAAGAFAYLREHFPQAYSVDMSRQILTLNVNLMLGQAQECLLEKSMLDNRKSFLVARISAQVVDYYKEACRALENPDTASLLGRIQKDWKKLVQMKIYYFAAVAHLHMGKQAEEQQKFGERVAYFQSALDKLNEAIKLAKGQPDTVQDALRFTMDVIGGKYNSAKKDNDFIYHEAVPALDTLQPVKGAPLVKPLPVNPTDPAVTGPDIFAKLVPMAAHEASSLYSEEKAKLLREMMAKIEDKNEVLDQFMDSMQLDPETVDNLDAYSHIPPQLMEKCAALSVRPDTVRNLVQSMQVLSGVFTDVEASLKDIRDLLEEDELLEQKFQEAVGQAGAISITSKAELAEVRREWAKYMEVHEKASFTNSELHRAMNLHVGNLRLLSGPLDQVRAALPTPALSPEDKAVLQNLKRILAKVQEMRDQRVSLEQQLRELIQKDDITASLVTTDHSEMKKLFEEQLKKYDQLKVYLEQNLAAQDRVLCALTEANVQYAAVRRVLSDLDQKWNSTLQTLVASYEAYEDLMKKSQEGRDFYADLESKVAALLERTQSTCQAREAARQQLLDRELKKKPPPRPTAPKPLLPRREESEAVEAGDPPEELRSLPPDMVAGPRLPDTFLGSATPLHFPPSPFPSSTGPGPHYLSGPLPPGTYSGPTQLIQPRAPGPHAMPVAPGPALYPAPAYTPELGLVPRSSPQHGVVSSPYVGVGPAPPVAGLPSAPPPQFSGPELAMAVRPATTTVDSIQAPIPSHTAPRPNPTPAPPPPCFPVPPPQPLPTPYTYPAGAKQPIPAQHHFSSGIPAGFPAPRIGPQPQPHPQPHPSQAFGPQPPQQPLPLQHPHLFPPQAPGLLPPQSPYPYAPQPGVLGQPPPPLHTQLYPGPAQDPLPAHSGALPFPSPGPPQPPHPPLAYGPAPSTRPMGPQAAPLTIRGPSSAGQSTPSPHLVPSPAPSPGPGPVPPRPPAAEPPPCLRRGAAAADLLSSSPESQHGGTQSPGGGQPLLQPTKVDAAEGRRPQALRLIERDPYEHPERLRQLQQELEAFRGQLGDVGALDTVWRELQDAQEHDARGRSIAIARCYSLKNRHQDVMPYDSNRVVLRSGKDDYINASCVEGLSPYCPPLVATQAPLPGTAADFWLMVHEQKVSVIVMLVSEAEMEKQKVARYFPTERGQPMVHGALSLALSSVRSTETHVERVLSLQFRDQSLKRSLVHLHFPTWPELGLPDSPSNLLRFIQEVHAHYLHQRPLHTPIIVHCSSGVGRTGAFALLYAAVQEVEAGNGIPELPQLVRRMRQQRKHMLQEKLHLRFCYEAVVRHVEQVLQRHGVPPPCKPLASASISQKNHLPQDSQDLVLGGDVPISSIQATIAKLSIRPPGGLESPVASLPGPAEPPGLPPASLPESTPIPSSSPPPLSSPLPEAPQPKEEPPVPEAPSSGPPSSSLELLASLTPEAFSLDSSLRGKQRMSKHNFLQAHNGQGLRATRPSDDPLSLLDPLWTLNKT
inactive: [1] 0.12 | [2] 0.038 | [3] 0.059 | [4] -0.038 | [5] 0.002 | [6] 0.044 | [7] 0.041 | [8] -0.008 | [9] -0.012 | [10] 0.037 | [11] 0.014 | [12] 0.057 | [13] 0.018 | [14] 0.027 | [15] 0.116 | [16] -0.072 | [17] 0.148 | [18] 0.13 | [19] -0.002 | [20] 0.018

PPP1R35 (UniProt Q8TAP8)
Sequence of UniProt Q8TAP8 (Q8TAP8 whole entry, looked up): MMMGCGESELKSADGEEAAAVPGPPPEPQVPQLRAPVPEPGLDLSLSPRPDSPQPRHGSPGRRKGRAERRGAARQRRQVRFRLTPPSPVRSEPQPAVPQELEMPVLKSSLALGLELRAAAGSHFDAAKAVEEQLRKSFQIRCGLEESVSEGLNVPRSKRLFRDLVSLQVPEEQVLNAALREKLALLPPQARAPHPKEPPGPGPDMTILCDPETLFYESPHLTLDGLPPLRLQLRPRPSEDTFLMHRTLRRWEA
inactive: [1] 0.003 | [2] 0.026 | [3] -0.004 | [4] 0.196 | [5] -0.003 | [6] -0.125 | [7] 0.027 | [8] 0.083 | [9] 0.011 | [10] -0.068 | [11] -0.025 | [12] -0.036 | [13] 0.179 | [14] -0.037 | [15] -0.071 | [16] 0.044 | [17] 0.007 | [18] 0.025 | [19] 0.024 | [20] -0.058
